The values that follow come from PubChem BioAssay.

Structures are written as SMILES. Unmarked numbers belong to inactive results. The list shows a part of the results. Active and inactive are the calls of the source. Rule as the data show it, unless noted: active = inhibition above about 30%; inactive = the rest.

The target in experiment [1] is Toll-like receptor 9 (Homo sapiens) (UniProt Q9NR96). Put plainly: TLR9-MyD88 association inhibitors, retest, confirmation, cell-based, CHO, BLA complementation, fluorescence, triplicate (AID 540250;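 active = mean inhibition across three repeats above about 21% taken from the earlier screen, limit read from the data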;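 also: blue over green emission ratio reports constitutive TLR9 MyD88 association via BLA complementation; 0% = DMSO vehicle wells and 100% = clavulanate BLA inhibitor wells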). Particulars: CCF4 FRET ratio, at 4.98 µM, hits give high values.
Chain of Toll-like receptor 9 (Homo sapiens) (Q9NR96 whole entry, looked up): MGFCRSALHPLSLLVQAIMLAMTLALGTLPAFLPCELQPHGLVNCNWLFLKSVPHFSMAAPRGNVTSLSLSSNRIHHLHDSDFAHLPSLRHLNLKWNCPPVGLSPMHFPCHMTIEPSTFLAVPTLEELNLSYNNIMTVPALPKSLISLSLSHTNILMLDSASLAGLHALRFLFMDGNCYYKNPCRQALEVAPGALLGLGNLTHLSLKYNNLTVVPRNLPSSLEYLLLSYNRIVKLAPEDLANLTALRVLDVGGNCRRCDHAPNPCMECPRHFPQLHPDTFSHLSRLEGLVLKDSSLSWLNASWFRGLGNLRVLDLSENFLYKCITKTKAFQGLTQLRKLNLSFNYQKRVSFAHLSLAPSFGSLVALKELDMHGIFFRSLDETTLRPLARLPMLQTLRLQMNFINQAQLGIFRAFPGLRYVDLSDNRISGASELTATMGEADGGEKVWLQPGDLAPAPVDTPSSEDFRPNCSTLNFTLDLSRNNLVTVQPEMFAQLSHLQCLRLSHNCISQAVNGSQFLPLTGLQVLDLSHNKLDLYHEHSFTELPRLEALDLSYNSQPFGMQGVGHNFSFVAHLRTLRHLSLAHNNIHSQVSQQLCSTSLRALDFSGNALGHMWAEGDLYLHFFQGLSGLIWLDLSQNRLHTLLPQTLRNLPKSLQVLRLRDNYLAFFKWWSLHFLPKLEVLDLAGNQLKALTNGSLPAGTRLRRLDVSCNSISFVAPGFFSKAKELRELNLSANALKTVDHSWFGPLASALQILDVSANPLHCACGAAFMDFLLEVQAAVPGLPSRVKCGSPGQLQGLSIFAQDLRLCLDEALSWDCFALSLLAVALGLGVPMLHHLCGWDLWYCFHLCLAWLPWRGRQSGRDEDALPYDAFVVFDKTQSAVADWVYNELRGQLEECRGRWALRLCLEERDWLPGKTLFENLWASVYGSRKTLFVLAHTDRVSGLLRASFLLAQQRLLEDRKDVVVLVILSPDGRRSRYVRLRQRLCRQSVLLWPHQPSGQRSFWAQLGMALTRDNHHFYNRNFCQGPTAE
Experiment [2] is described as follows: beta-lactamase reporter inhibitors in CHO cells, artefact control for TLR9-MyD88 binding inhibitor project, cell-based, fluorescence (AID 540251;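 active = mean inhibition above a 50% cutoff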;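 also: counterscreen of TLR9-MyD88 hits on CMV-driven BLA in CHO-K1 cells; 0% = DMSO alone and 100% = clavulanate blocking BLA; higher means less blue over green ratio so more BLA blockade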). Particulars: CHO-BLA cells, CCF4 FRET ratio, at 4.98 µM, hits give high values.
Experiment [3] can be described thus: CHO cell viability loss – luminescence, single concentration, cytotoxicity control for TLR9-MyD88 binding inhibitor project (AID 588336; in the data active = inhibition above about 11%). Particulars: TLR9-MyD88 CHO cells cytotoxicity, at 4.98 µM, hits give high values.
Experiment [4] deals with Nuclear receptor coactivator 3 (Homo sapiens) (UniProt Q9Y6Q9). In words: SRC3 coactivator transcriptional activity inhibitors, confirmation, cell-based, luminescence, quadruplicate (AID 588792;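 active = mean inhibition over 43.08%, the solvent-only control mean plus 3 SD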;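 also: 0% = DMSO treated cells and 100% = gossypol at 36 µM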). As to conditions: HEK293 GAL4-SRC3 luciferase reporter, at 3.6 µM, hits give high values. (In a reporter assay the amount or activity of a reporter protein is the signal.)
Chain of Nuclear receptor coactivator 3 (Homo sapiens) (Q9Y6Q9 whole entry, looked up, the tested form may be a part): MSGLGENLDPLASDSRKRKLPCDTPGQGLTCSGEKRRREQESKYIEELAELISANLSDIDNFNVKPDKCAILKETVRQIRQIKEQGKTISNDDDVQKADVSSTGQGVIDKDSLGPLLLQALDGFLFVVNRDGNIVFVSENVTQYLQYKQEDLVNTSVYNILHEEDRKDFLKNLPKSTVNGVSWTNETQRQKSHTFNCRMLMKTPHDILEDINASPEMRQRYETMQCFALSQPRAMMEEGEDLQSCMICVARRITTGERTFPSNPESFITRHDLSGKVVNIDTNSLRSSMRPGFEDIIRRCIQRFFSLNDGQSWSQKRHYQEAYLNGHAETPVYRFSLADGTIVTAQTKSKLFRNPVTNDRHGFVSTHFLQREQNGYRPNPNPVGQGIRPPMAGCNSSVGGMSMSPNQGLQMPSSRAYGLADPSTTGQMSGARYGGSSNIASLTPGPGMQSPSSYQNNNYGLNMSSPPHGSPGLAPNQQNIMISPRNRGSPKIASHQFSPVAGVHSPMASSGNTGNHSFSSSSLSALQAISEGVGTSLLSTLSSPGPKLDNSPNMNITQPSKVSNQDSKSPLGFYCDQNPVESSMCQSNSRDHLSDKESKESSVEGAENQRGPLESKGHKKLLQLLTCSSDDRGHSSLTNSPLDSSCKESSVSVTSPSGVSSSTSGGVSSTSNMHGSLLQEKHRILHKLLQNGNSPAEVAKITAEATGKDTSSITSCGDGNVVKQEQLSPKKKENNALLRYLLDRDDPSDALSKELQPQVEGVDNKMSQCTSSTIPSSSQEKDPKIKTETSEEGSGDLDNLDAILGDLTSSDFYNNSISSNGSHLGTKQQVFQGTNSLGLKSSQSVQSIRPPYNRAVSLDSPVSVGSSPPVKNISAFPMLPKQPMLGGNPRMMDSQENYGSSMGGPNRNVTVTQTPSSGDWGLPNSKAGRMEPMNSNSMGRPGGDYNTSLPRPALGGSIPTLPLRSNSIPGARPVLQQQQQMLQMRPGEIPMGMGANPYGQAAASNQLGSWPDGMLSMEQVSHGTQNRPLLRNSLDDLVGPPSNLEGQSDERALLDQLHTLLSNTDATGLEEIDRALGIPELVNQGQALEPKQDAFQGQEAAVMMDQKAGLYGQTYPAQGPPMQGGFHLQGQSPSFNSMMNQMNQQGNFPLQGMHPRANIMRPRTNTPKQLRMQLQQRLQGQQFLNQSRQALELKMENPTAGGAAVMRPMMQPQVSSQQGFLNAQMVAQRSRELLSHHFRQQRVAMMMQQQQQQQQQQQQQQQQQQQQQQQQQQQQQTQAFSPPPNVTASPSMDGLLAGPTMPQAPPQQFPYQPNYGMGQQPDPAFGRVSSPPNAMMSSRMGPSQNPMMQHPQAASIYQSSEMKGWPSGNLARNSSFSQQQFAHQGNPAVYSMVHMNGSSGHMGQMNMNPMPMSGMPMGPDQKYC
The test system of experiment [5] is transactivating tegument protein VP16 (Human herpesvirus 1), Gal4-VP16 luciferase reporter. Put plainly: VP16 transactivation inhibitors, counter-screen for SRC3 inhibitor project, cell-based, luminescence, high throughput (AID 588794). Particulars: mammalian cells, VP16-driven luciferase reporter luminescence; at 3.6 µM; hits give high values. In general terms: The purpose of a counterscreen is to sort out artefacts and off-target activity.

A word on the inhibition: it is the relative decrease from the control value, in per cent. `C[N+](C)(C)CCNC(=O)c1cc[n+](Cc2ccccc2)c(/C=N/O)c1`: the results for the inhibition in experiment [1], in experiment [2] and in experiment [3] were 7.66%, 6.76% and -0.18%, respectively.
Regarding `COc1cc(NC(=O)c2cccs2)c(C(=O)OCC(=O)c2cc(C)n(-c3ccc(F)cc3)c2C)cc1OC`, the inhibition in experiment [4] is 5.85%; in experiment [5], 2.26%.
In the case of `COc1ccc(CCNc2ncnc3sccc23)cc1OC`, the figures for the inhibition in experiment [4] and in experiment [5] were 12% and 42.6% (active), respectively.
For the compound `Cc1ccccc1-n1nnnc1Sc1nnnn1-c1ccccc1`, the inhibition in experiment [4] was 7%; in experiment [5], 7.79%.
For `CC(C)CN=C(NS(=O)(=O)c1ccccc1)C(Cl)(Cl)Cl`, in that order: 24.3% and 16.1%.
As to `Fc1ccccc1-c1csc(=Nc2cccnc2)n1CCCn1ccnc1`, the inhibition in experiment [4] was 37.4%; in experiment [5], 25.1%.
For `CCCCCCSc1ccc([C@H]2N[C@@](CC(C)C)(C(=O)OC)[C@H]3C(=O)N(C)C(=O)[C@@H]23)cc1OC`, in that order: 4.49% and -10.5%.
With `COc1ccc(OC)c(C2C3=C(CCCC3=O)NC3=C2C(=O)CCC3)c1`, the values for the inhibition in experiment [4] and in experiment [5] were 4.98% and -6.31%, respectively.
`C/C(N)=C(/C#N)C(=O)COC(=O)c1ccc(C#N)cc1`: the values for the inhibition in experiment [4] and in experiment [5] were -7.91% and -0.63%, respectively.
As for `O=C(NNC(=O)c1cccnc1SCc1cccc([N+](=O)[O-])c1)c1ccccn1`, the inhibition in experiment [4] was 34.4%; in experiment [5], 30.1% (active).
For `O=C(NCCc1cn2ccccc2n1)c1cc(COc2ccc3ncccc3c2)on1`, the inhibition is -5.01% in experiment [4] and 18.4% in experiment [5].
On to `c1cncc(CNc2ncnc3sc4c(c23)CCC4)c1`, for which the inhibition in experiment [4] was 23.1%; in experiment [5], 9.1%.
As to `Cc1cc(C)n(-c2ccc(C(=O)Nc3cccc(S(=O)(=O)N(C)C)c3)cc2)n1`, the inhibition in experiment [4] is -2.01%; in experiment [5] it was 18.6%.
On the same counts, the results for `O=C(NCCNc1ccc([N+](=O)[O-])cc1C(F)(F)F)c1cccc(F)c1` are 15.4% and 12.6%.
For `COc1cc(C(=O)Nc2nc(-c3cccs3)cs2)cc(OC)c1OC`, the inhibition in experiment [4] was -9.35%; in experiment [5], -21.8%.
For `O=C1CC(=O)OC(c2ccc([N+](=O)[O-])cc2)O1`, the inhibition is 26.8% in experiment [4] and 40.5% (active) in experiment [5].
On to `CCOC(=O)c1cnc(SC2CC(=O)N(c3cccc(OC)c3)C2=O)nc1N` (configuration not stated), for which the values for the inhibition in experiment [4] and in experiment [5] were 9.15% and 6.73%, respectively.
On the same counts, the results for `Cc1ccc(S(=O)(=O)Nc2ccc3c(c2)OCCO3)cc1C` are 24.1% and -2.28%.
Consider `O=C(N/N=C/c1cc(Br)ccc1OC(=O)c1ccc(Br)cc1)c1ccncc1`, for which the inhibition in experiment [4] was 20.5%; in experiment [5], 28%.
Turning to `O=C(NNc1ccc(O)cc1)c1ccc(Br)cc1`, the inhibition in experiment [4] is 31.5%; in experiment [5] it was 63.4% (active).
For `COc1cccc(C(=O)/C=C/c2ccc(OCC#N)c(OC)c2)c1`, in that order: 22.2% and 23.2%.
Consider `CCCCn1c(/N=C/c2ccc(N(C)C)cc2)nc2ccccc21`, for which the inhibition was -1.05% in experiment [4] and -4% in experiment [5].
Consider `CC(=O)N1CCCc2cc(S(=O)(=O)N3CCCC(C(=O)NCc4ccc(Cl)cc4)C3)ccc21` (configuration not stated), for which the values for the inhibition in experiment [4] and in experiment [5] were 4.47% and 9.17%, respectively.
Consider `Cc1ccc(-c2cn(-c3ccc(OC(F)F)cc3)c3[n+]2CCCCC3)cc1`, for which the values for the inhibition in experiment [4] and in experiment [5] were 3.74% and 23%, respectively.
Take `Cc1nc(NCc2ccccn2)c2ccccc2n1`: the inhibition is -6.68% in experiment [4] and 13.9% in experiment [5].
As for `COc1cc2[nH]c3c(Cl)ncnc3c2cc1OC`, the results for the inhibition in experiment [4] and in experiment [5] were 32.2% and 16.2%, respectively.
Regarding `CC(C)(C)c1csc(Sc2ccc([N+](=O)[O-])cn2)n1`, the inhibition is 13.1% in experiment [4] and -8.39% in experiment [5].
Take `COc1ccc(CNC(=O)c2ccc(Cl)c(S(=O)(=O)N3CCOCC3)c2)cc1OC`: the inhibition was 12.8% in experiment [4] and 27.5% in experiment [5].
For `CCN(CC)CCCNc1nc2cc(OC)c(OC)cc2c2nc(-c3cccnc3)nn12`, in that order: -30.7% and 39.4% (active).
For the compound `O=C(NC(=S)NNC(=O)c1ccccc1O)c1ccc(F)cc1`, the values for the inhibition in experiment [4] and in experiment [5] were 19% and 9.84%, respectively.
As to `CC(=O)Nc1nc(C)c(-c2csc(Nc3cccc([N+](=O)[O-])c3)n2)s1`, the inhibition in experiment [4] is 7.09%; in experiment [5], -11.4%.
For `CC(=O)N(Cc1ccc(F)cc1)C1=C(NCc2ccccc2)C(=O)c2ccccc2C1=O`, the inhibition in experiment [4] is 30.9%; in experiment [5], 31.9% (active).
As to `Cc1ccc(NC(=O)C(=Cc2ccc(C(=O)O)cc2)C(=O)Nc2ccc(C)cc2C)c(C)c1`, the inhibition in experiment [4] is 32.6%; in experiment [5], 46% (active).
On to `CCOC(=O)c1c(C)[nH]c(C)c1C(=O)COC(=O)/C=C/c1cccc(Cl)c1`, for which the inhibition in experiment [4] is -3.47%; in experiment [5], -1.23%.
Regarding `CCOC(=O)c1c(Nc2ccccc2OCCOC)n[nH]c1C`, the values for the inhibition in experiment [4] and in experiment [5] were -0.73% and -0.92%, respectively.
For the compound `NC(=S)N/N=C\c1c(OCc2ccccc2Cl)ccc2ccccc12`, the inhibition in experiment [4] was 18.1%; in experiment [5] it was 27.6%.
For the compound `COc1ccc2nc(NC(=O)C3CCN(S(=O)(=O)c4cccs4)CC3)sc2c1`, the inhibition in experiment [4] is 20.3%; in experiment [5], 15.2%.
On to `Clc1ccc(C[n+]2cc(-c3ccccc3)n3c2CCCCC3)c(Cl)c1`, for which the inhibition in experiment [4] was 22.4%; in experiment [5] it was 46.7% (active).
On the same counts, the results for `CC(=O)c1c(C)n(-c2ccc(Br)cc2)c2ccc(O)cc12` are 53.3% (active) and 30.8% (active).
On to `CCCC(C(=O)NC(C)(C)C)N(C(=O)c1snc(C(N)=O)c1N)c1ccc2c(c1)OCCO2` (configuration not stated), for which the inhibition in experiment [4] was 15.9%; in experiment [5], 2.4%.
In the case of `CS(=O)(=O)c1ccc(Sc2nc3ccccc3s2)c([N+](=O)[O-])c1`, the figures for the inhibition in experiment [4] and in experiment [5] were 45.8% (active) and 19.5%, respectively.
On to `COCCNC(=O)c1cc(-c2ccccn2)nc2ccc(S(=O)(=O)N3CCC(C)CC3)cc12`, for which the inhibition in experiment [4] was 30.4%; in experiment [5] it was 0.64%.
For `O=[N+]([O-])c1cc(S(=O)(=O)NCCN2CCOCC2)ccc1Sc1nnnn1-c1ccccc1`, in that order: 12.9% and -10.3%.
